High-throughput results: PubChem, National Center for Advancing Translational Sciences (NCATS)
Only some compounds are listed: those with a hit (about 2.4% of all), similar ones and a draw of the others.
D2 antagonist: antagonists of human D2 dopamine receptor | inhibition, % at 10 µM | hit rate 2% among 340,000 | AID 485344 | HEK293 TREx D2 cells, calcium flux, dopamine EC80; in the data active = inhibition above about 30%; inactive = below that, where a call was filed
Target sequence (P14416 whole entry, looked up): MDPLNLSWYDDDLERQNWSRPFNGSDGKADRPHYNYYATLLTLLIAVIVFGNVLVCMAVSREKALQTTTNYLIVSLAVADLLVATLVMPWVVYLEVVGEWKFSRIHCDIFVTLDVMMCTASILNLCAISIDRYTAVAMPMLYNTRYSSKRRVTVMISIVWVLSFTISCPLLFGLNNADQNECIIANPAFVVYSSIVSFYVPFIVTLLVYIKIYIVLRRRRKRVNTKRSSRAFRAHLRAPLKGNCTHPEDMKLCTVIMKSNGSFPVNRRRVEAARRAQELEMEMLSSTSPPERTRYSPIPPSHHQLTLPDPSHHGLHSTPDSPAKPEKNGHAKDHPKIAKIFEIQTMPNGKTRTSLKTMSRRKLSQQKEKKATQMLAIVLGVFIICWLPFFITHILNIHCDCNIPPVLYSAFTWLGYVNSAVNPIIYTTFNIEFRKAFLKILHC
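In this primary screen, negative modulation is detected by tracking calcium flux after an EC80 dopamine challenge in inducible HEK293 T-REx D2 cells preexposed to test compound for 180 s.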
D2 ag-1: agonists of human D2 dopamine receptor (beta-arrestin). DiscoveRx PathHunter D2 beta-arrestin, luminescence, 90 min; 100% = 57 uM dopamine signal. activation, % (test concentration not listed). hit rate 0.084% among 360,000. AID 624465; in the data active = activation above about 40%; inconclusive = between about 15% and that limit
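Agonist mode: compounds alone added to overnight-plated D2 PathHunter cells for 90 min at 37 C, with 57 uM final dopamine (EC100) defining full response. Beta-arrestin recruitment detected by chemiluminescent reagent, read after 1 h at ambient temperature.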
D2 PAM-1: human D2 receptor positive allosteric modulation. P14416. DiscoveRx D2 beta-arrestin cells, luminescence, 90 min; 100% = 57 uM dopamine signal. potentiation, % (test concentration not listed). hit rate 0.23% among 360,000. AID 624464; in the data active = potentiation above about 50%; inconclusive = mostly about 30% to 49%
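PathHunter beta-arrestin assay in DiscoveRx D2 cells. Compounds were added with an EC20 of dopamine (50 nM final) for 90 min at 37 deg C. Luminescence was read 1 h after detection reagent, with 57 uM dopamine as the EC100 control.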
D2 ag-2: D2 dopamine receptor (human) agonism | P14416 | HEK293 T-REx D2 cells, calcium flux agonist mode | activation, % at 2 µM | hit rate 0.53% among 340,000 | AID 485358;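 active = activation over 3 SD above normal in the single-dose calcium agonist read, cut at about 30% in these data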
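Agonism is scored from calcium flux in a force-coupled, inducible HEK293 cell line expressing D2, read kinetically for 180 s after compound addition against dopamine controls.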
D2 PAM-2: D2 dopamine receptor (human) potentiation; HEK293 T-REx D2, calcium flux, EC20 dopamine potentiation; hit rate 0.34% among 340,000; potentiation, % at 10 µM;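 active = potentiation over 3 SD above the plate norm, cut at about 30% in these data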
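Potentiation of an EC20 dopamine calcium response is measured in a force-coupled, tetracycline-inducible Hek293 Trex D2 line. Compound-only kinetic reads over 180 s flag agonists before dopamine addition.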
D3 arrestin ag: confirmation of human D3 dopamine receptor agonists, beta-arrestin; AID 720506; Potency, µM (doses to about 76.9 µM), most hits filed as activators; hit rate 4% among 2,300; DiscoveRx D3 beta-arrestin cells, luminescence, 90 min; shares compounds with D2 ag-2; note: nearly all actives have a fitted effect of over 70% in size
D2 ag-3: activates human D2 dopamine receptor in D3 counterscreen; shares compounds with D2 ag-2; DiscoveRx PathHunter D2 beta-arrestin, luminescence, 90 min; response scale: percent relative to full dopamine signal; Potency, µM (series often up to 76.9 µM), actives largely listed as activators; hit rate 5.9% among 2,300; note: nearly all actives have a fitted effect of over 70% in size
A number is an active result; ! = a repeat was not active. Unless noted, calls come from the whole dose curve; as a rule, active = well fitted activation curve with a large enough effect; inconclusive = small, poorly fitted or top-dose-only effect; inactive = flat fitted curve, though single readings scatter.

Screening COc1ccc(N(C)S(=O)(=O)c2cccc(C(=O)N3CCN(Cc4ccc5c(c4)OCO5)CC3)c2)cc1 returned D2 antagonist inactive, D2 ag-1 inactive, D2 PAM-1 inactive, D2 ag-2 58, D2 PAM-2 inactive, D3 arrestin ag inactive and D2 ag-3 inactive.
For CCC(C)NC(=O)c1sc2nc3n(c(=O)c2c1C)CCC3 (configuration not stated) the results were D2 ag-2 inactive and D2 PAM-2 inactive.
`Cc1ccc(C(=O)N2CCN(Cc3ccc4c(c3)OCO4)CC2)o1` gave D2 ag-1 inactive, D2 PAM-1 inactive, D3 arrestin ag inactive and D2 ag-3 inactive.
CCS(=O)(=O)c1ccc(O)c(NC(=O)Nc2ccccc2OC)c1 was read as D2 antagonist inactive, D2 ag-1 inactive, D2 PAM-1 inactive, D2 ag-2 inactive and D2 PAM-2 inactive.
CC(C)c1ccc(NC(=S)N(C)CCc2ccccn2)cc1 was read as D2 antagonist 36, D2 ag-1 inactive, D2 PAM-1 inactive, D2 ag-2 inactive, D2 PAM-2 inactive, D3 arrestin ag inactive and D2 ag-3 inactive.
For CC(=O)n1nc(-c2cccnc2)nc1NCc1ccc(F)cc1 the results were D2 ag-2 inactive and D2 PAM-2 inactive.
`Cn1c(=O)oc2cc(S(=O)(=O)NCCN3CCN(c4ccccc4F)CC3)ccc21` gave D2 antagonist 76.5, D2 ag-1 inactive, D2 PAM-1 inactive, D2 ag-2 54.9, D2 PAM-2 inactive, D3 arrestin ag inactive and D2 ag-3 inactive.
CCOc1ccc(NC(=O)CN(Cc2ccccc2)S(=O)(=O)c2ccc3nc(C)sc3c2)cc1 was read as D2 ag-2 inactive.
`Cc1csc(NC(=O)c2cnc3ccccc3n2)n1` gave D2 antagonist inactive, D2 ag-1 inactive, D2 PAM-1 inactive, D2 ag-2 inactive, D2 PAM-2 inactive, D3 arrestin ag inactive and D2 ag-3 inactive.
Screening CCOC(=O)N1CCN(CC(O)COCc2ccc(Cl)cc2)CC1 (configuration not stated) returned D2 antagonist inactive, D2 ag-1 inactive, D2 PAM-1 inactive, D2 ag-2 inactive and D2 PAM-2 inactive.
O=C(/C=C/c1ccccc1[N+](=O)[O-])NNC(=O)c1ccncc1 was read as D2 antagonist inactive, D2 ag-1 inactive, D2 PAM-1 inactive, D2 ag-2 inactive, D2 PAM-2 inactive, D3 arrestin ag inactive and D2 ag-3 inactive.
Screening CCN(CC)C(=O)/C(=C\c1ccncc1)NC(=O)c1ccccc1 returned D2 antagonist inactive, D2 ag-1 inactive, D2 PAM-1 inactive, D2 ag-2 inactive and D2 PAM-2 inactive.
`COc1cccc(S(=O)(=O)NCc2ccc(C(=O)N3CCN(c4ccccc4)CC3)cc2)c1` gave D2 antagonist 56.4, D2 ag-1 inconclusive, D2 PAM-1 inactive, D2 ag-2 59.4, D2 PAM-2 inactive, D3 arrestin ag inactive and D2 ag-3 inconclusive.
For O=C(CCN1CCN(c2ccccc2F)CC1)Nc1ccc(F)cc1 the results were D2 antagonist 88, D2 ag-1 inactive, D2 PAM-1 inactive, D2 ag-2 inactive, D2 PAM-2 inactive, D3 arrestin ag inconclusive and D2 ag-3 inactive.
O=C(NCCN1CCN(c2ccccc2)CC1)c1ccc2c(c1)[nH]c(=S)n1c3ccccc3nc21 was read as D2 antagonist 34, D2 ag-1 inactive, D2 PAM-1 inactive, D2 ag-2 48, D2 PAM-2 inactive, D3 arrestin ag inconclusive and D2 ag-3 inactive.
For COc1ccc(-c2cc([N+](=O)[O-])ccc2OCC(=O)N(C)CC(=O)Nc2ccc(C)cc2)cc1 the results were D2 antagonist inactive, D2 ag-1 inactive, D2 PAM-1 inactive, D2 ag-2 inactive and D2 PAM-2 inactive.
`CC(=O)c1ccc(OCC(O)CN2CCN(CC(O)COc3ccc(C(C)=O)cc3)CC2)cc1` (configuration not stated) gave D2 antagonist inactive, D2 ag-1 inactive, D2 PAM-1 inactive, D2 ag-2 inactive and D2 PAM-2 inactive.
`O=C(CNCc1cccs1)NC12CC3CC(CC(C3)C1)C2` gave D2 antagonist inactive, D2 ag-1 inactive, D2 PAM-1 inactive, D2 ag-2 inactive and D2 PAM-2 inactive.
`Cc1nnc(NC(=O)C2CCN(S(=O)(=O)c3cc([N+](=O)[O-])ccc3Cl)CC2)o1` gave D2 antagonist inactive, D2 ag-1 inconclusive, D2 PAM-1 inactive, D2 ag-2 inactive and D2 PAM-2 inactive.
Screening COc1cccc(-c2ncc3ccccc3c2CO)c1 returned D2 antagonist inactive, D2 ag-1 inactive, D2 PAM-1 inactive, D2 ag-2 inactive, D2 PAM-2 inactive, D3 arrestin ag inactive and D2 ag-3 inactive.
For CC(=O)CSc1nnc(-c2ccc(S(=O)(=O)N3CCOCC3)cc2)n1C the results were D2 ag-1 inactive, D2 PAM-1 inactive, D3 arrestin ag inactive and D2 ag-3 inactive.
For O=C(NCCN1CCN(c2ccccc2)CC1)c1cccc(Cl)c1 the results were D2 antagonist 70.4, D2 ag-1 inactive, D2 PAM-1 inactive, D2 ag-2 46.0, D2 PAM-2 inactive, D3 arrestin ag inconclusive and D2 ag-3 inactive.
CCOC(=O)C1=CCN(S(=O)(=O)c2ccc(Br)cc2)C1c1ccc(C)cc1 (configuration not stated) was read as D2 ag-1 inactive and D2 PAM-1 inactive.
Screening CN=C1CC(C)(C)CC(=O)/C1=C(/O)CCCN1C(=O)c2ccccc2C1=O returned D2 antagonist inactive, D2 ag-1 inactive, D2 PAM-1 inactive, D2 ag-2 inactive and D2 PAM-2 inactive.
For O=S(=O)(c1ccc(F)cc1)N1CCC(Oc2ccc(-n3cnnn3)cc2)CC1 the results were D2 ag-2 inactive.
